From PubChem
CYP2C9 inhib – inhibitors of human CYP2C9. P11712. CYP2C9 Supersomes, luciferin-H conversion, luminescence. inhibition, % at 5 µM. 96,000 tested, 20% active. AID 777;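 active = blocking of liver enzyme CYP2C9 beyond about 50% at 5 µM, limit read from the data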
Target sequence (P11712 whole entry, looked up): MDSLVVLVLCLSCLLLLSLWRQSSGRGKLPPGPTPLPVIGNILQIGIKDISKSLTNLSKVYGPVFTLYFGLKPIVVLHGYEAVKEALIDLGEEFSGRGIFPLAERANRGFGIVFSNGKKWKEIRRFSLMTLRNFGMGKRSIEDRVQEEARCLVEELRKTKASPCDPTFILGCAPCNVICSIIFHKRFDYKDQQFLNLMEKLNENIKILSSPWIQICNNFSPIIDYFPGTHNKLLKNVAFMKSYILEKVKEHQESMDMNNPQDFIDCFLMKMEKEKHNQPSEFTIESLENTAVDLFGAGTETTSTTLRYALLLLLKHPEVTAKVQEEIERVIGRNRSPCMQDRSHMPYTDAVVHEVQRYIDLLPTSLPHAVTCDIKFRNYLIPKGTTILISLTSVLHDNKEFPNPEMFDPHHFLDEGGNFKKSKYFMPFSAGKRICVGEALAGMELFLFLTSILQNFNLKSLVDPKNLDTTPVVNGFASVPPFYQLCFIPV
CYP2C19 inh – blocks human cytochrome P450 2C19; CYP2C19 Supersomes, luciferin-H EGE luminescence, 30 min; inhibition, % at 5 µM; 96,000 tested, 21% active;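 active = CYP2C19 inhibition above a set limit at 5 µM in the primary screen, cut at about 50% in these data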;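 note: plate controls were negative control wells for no effect and 2.5 mM tranylcypromine positive control for full effect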
D1 allo mod – allosterically modulates the human D1 dopamine receptor; HEK293 D1, CRE-luciferase, dopamine EC30 potentiation; actives deviate in either direction; 58,000 tested, 5.9% active; P21728; B-score at 10 µM;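 active = luminescence count or its row- and column-corrected plate score outside the 99.7% band of the plate's sample wells, on either side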
DAT uptake mod – modulates human dopamine transporter uptake under cocaine | Q01959 | LLC-PK1 hDAT cells, [14C]-dopamine uptake with cocaine IC80; actives deviate in either direction | B-score at 10 µM | 110,000 tested, 1.3% active | AID 449768;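 active = Z score or B-score, a plate-position-corrected score, falls beyond the plate's 99.7% confidence bounds, in either direction; inactive = both scores lie inside the 99.7% bounds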;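 note: scored against the spread of the other compound wells on the same plate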
CYP2C19 act – increases human CYP2C19 enzyme activity. recombinant CYP2C19, luciferin-H EGE luminescence; active compounds read high; 0 = fully inhibited enzyme, 1 = untreated enzyme. activation factor at 5 µM. 96,000 tested, under 10 active. AID 1025;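 active = activation factor of at least 2 at 5 µM in the primary screen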;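 note: 0 = wells with 2.5 mM tranylcypromine and 1 = vehicle-only wells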
CYP2C9 act – activators of human CYP2C9 | recombinant CYP2C9, luciferin-H conversion, luminescence; active compounds read high; factor 1 = untreated enzyme, 0 = blocked | 96,000 tested, 1.4% active | activation factor at 5 µM | P11712;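 active = activation factor of 2 or more for CYP2C9 at a 5 µM dose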;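 note: 0 = sulfaphenazole-blocked wells and 1 = vehicle-only wells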
An asterisk follows results filed as active. An excerpt weighted towards active compounds, which were near 28% of everything screened.

How did CC(C)Cn1c(N)c(C(=O)COC(=O)CC23CC4CC(CC(C4)C2)C3)c(=O)n(C)c1=O do in these assays?
CYP2C9 inhib: 85*; CYP2C19 inh: 63*; DAT uptake mod: 1.3; CYP2C19 act: 0.4; CYP2C9 act: 0.2

Results for COC(=O)[C@@H]1C[C@H]2CC[C@H](O)C[C@H]2N1Cc1ccc(-c2ccccc2)cc1 ?
DAT uptake mod: 0.59

What do the screens show for `Cc1nn2c(N3CCN(c4ccccn4)CC3)cc(C(C)C)nc2c1-c1ccccc1`?
CYP2C9 inhib: 62*; CYP2C19 inh: 14; D1 allo mod: 0.3; DAT uptake mod: -0.49; CYP2C19 act: 0.9; CYP2C9 act: 0.4

Results for CC(C)n1c(NCc2nc3ccccc3n2C)nc2ccccc21 ?
CYP2C9 inhib: 54*; CYP2C19 inh: 84*; D1 allo mod: -0.82; DAT uptake mod: 0.51; CYP2C19 act: 0.2; CYP2C9 act: 0.5

How did COc1ccc(C(=O)Oc2ccc3oc(=O)sc3c2)cc1 do in these assays?
CYP2C9 inhib: 4; CYP2C19 inh: -5; DAT uptake mod: 0.34; CYP2C19 act: 1.1; CYP2C9 act: 1

Results for CCc1nc2ccccc2n1CCC(C)C ?
CYP2C9 inhib: 22; CYP2C19 inh: 42; D1 allo mod: 0.9; DAT uptake mod: -0.71; CYP2C19 act: 0.6; CYP2C9 act: 0.8

What do the screens show for `CC1CCCC(C)N1c1nnc(N)s1` (stereo not drawn)?
D1 allo mod: -0.0033

Results for CC(C)Cc1nc(N2CCOCC2)c(C#N)c2c1COC(C)(C)C2 ?
CYP2C9 inhib: 68*; CYP2C19 inh: 85*; DAT uptake mod: -0.54; CYP2C19 act: 0.1; CYP2C9 act: 0.3

How did COc1ccccc1CNC(=O)CCCOc1cc(=O)n(C)c2ccccc12 do in these assays?
CYP2C9 inhib: -28; CYP2C19 inh: 4; DAT uptake mod: -0.22; CYP2C19 act: 1; CYP2C9 act: 1.3

What do the screens show for `C[C@@H]1CC=C[C@H]2[C@H]1C(=O)N(Cc1ccccc1)[C@H]2c1cccc([N+](=O)[O-])c1`?
DAT uptake mod: -0.43

How did COc1ccc(CNC(=O)c2csc(Cc3ccc(Cl)cc3)n2)cc1 do in these assays?
CYP2C9 inhib: 62*; CYP2C19 inh: 57*; CYP2C19 act: 0.4; CYP2C9 act: 0.4

Results for Cc1ccccc1Nc1nc(N)nc(CSc2nnc(-c3ccccc3)n2C)n1 ?
CYP2C9 inhib: -4; CYP2C19 inh: -9; DAT uptake mod: 1.6; CYP2C19 act: 1.1; CYP2C9 act: 1

How did O=C(Nc1cccc(Cl)c1)N1CCN2C(=O)c3ccccc3C12c1ccccc1 (stereo not drawn) do in these assays?
CYP2C9 inhib: 57*; CYP2C19 inh: 49; DAT uptake mod: -2.4; CYP2C19 act: 0.5; CYP2C9 act: 0.4

What do the screens show for `Clc1ccc(COc2ccccn2)cc1Cl`?
CYP2C9 inhib: 2; CYP2C19 inh: 71*; DAT uptake mod: 0.37; CYP2C19 act: 0.3; CYP2C9 act: 1

Results for COc1ccc(-c2cc(C(=O)OC3CCOC3=O)c3ccccc3n2)cc1 (stereo not drawn) ?
CYP2C9 inhib: 96*; CYP2C19 inh: 4; DAT uptake mod: -0.59; CYP2C19 act: 1; CYP2C9 act: 0

Results for COC(=O)C(C)Sc1nc(-c2ccc(OC)cc2)nc2c1c(=O)n(C)c(=O)n2C (stereo not drawn) ?
D1 allo mod: 0.016
